# This is a sample that favours compounds with a hit; in the whole collection about 3% have one here.
# SNCA expr inh: Primary qHTS assay for inhibitors of alpha-synuclein gene (SNCA) expression. Potency, µM (doses to about 57.2 µM), inactives show top-dose activity change, negative = inhibition, usual class: inhibitors. AID 1671194, 2021. HEK-293 SNCA-luciferase knock-in, luminescence, 24 h. 0.17% of 140,000 active;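 further: potency means the concentration at half of the fitted maximal effect; plate controls were DMSO cells for no effect and cell-free wells for full effect; nearly all actives have a fitted effect of over 45% in size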
# HEK293 viab: GF-AFC viability counterscreen for inhibitors of alpha-synuclein gene (SNCA) expression. HEK-293-SNCA-luc viability, GF-AFC fluorescence, 24 h. Potency, µM (series often up to 57.1 µM), without a hit: top-dose activity change, negative = cytotoxicity, hits mostly cytotoxic. 0.12% of 150,000 active;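 further: potency means the concentration at half of the fitted maximal effect; 0% = DMSO-treated cells and -100% = medium-only wells without cells; nearly all actives have a fitted effect of over 30% in size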
#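 HEK-293-SNCA-luc cells (1500/well) plated 24 h, then exposed 24 h to a dilution series; GF-AFC added 30 min at 37C, fluorescence 405/540 nm; normalised to medium-only and DMSO wells, Hill fit.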
# KDM5B inh: Primary screen for KDM5B Histone Demethylases FDH-coupled qHTS | Potency, µM (titrated, usually from 57.7 µM), most hits filed as inhibitors | KDM5B demethylase, FDH-coupled NADH fluorescence (FDH is formaldehyde dehydrogenase) | 2.6% of 220,000 active | Lysine-specific demethylase 5B (Homo sapiens), Q9UGL1; further: potency means the concentration at half of the fitted maximal effect; 0% is about no effect; nearly all actives have a fitted effect of over 70% in size
# Target sequence (Q9UGL1 whole entry, looked up): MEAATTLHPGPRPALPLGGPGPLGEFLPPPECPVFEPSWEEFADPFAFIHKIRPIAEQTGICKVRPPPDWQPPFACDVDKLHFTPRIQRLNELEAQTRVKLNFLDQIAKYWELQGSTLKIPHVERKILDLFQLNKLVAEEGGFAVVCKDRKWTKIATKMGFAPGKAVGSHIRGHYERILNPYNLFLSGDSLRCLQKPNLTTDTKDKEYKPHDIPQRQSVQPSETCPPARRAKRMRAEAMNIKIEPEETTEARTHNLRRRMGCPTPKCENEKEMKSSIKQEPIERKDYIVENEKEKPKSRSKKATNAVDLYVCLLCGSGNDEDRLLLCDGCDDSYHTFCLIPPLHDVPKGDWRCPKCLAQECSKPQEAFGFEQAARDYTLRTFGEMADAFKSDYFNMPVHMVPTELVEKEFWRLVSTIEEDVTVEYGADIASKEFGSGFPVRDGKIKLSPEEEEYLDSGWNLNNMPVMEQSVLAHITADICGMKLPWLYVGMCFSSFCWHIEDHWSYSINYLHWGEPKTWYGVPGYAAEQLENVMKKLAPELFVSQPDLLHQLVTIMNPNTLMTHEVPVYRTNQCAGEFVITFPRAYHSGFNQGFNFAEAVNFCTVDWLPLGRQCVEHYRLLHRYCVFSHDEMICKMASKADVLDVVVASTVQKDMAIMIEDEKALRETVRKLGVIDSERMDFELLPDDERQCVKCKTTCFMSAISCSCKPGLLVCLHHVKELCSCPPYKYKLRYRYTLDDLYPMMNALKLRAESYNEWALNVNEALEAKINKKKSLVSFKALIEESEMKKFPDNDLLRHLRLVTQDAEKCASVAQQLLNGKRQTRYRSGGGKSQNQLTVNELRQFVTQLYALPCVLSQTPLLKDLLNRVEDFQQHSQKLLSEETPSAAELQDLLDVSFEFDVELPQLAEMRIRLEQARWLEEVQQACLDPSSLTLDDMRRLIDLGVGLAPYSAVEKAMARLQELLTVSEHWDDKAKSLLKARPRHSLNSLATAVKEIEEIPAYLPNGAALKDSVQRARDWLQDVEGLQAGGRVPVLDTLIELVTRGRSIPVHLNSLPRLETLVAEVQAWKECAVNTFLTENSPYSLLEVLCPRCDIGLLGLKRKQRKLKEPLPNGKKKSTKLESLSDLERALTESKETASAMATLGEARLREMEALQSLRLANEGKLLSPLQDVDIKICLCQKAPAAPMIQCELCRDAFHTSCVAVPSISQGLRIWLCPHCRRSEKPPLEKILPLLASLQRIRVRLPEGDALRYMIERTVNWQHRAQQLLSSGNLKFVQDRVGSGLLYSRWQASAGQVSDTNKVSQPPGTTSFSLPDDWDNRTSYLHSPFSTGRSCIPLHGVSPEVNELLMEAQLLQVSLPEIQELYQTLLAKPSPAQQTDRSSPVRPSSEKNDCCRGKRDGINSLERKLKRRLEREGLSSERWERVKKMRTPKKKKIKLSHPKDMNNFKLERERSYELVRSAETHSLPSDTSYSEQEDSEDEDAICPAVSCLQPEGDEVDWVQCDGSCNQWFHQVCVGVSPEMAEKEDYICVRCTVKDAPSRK
#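 Here, H3K4me3 peptide (12.5 µM in substrate mix) is demethylated by KDM5BΔAP, 200 nM final, after 10 min compound exposure. Formaldehyde product is coupled through FDH (0.25 U/mL in mix) to NADH fluorescence; 30-min ΔRFU feeds dose-response curves.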
# IP6K1 inh: Primary qHTS assay for small molecule inhibitors of Inositol hexaphosphate kinase 1 (IP6K1) | Inositol hexakisphosphate kinase 1 (Homo sapiens), Q92551 | IP6K1 kinase, ADP-Glo luminescence, 2 h; active compounds read low | activity change, % (series mostly up to about 58 µM) | 0.81% of 140,000 active; in the data active means activity change below about -25%; further: on the % scale 0 is the no-effect control and ±100 the full control effect
#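 ADP-Glo luminescence measures ADP made by human IP6K1 during a 2 h RT reaction with ATP/IP6 (mix at 1.3 mM/130 uM); top library doses 57.5 and 19.1 uM final.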
# An asterisk follows results filed as active; i = inactive; ? = inconclusive; . = no result given; [ ] = dose if it differs, or a comment. Unless noted, the call rests on the fitted dose curve; in most records, active means well fitted curve in the direction sought with a large enough effect; inconclusive means small, poorly fitted or top-dose-only effect, or another doubt; inactive means no such curve, though single readings can be large; an effect the other way counts as inactive or inconclusive.
SMILES,SNCA expr inh,HEK293 viab,KDM5B inh,IP6K1 inh
Fc1ccc(C2Cn3cnc(-c4nc(-c5ccc6c(c5)OCO6)no4)c3CO2)cc1 (stereo not drawn),33%,-2%,i,-4
Cc1ccccc1-c1nccc2c(=O)cc(-c3cccnc3)oc12,-13%[87.6 µM],-18%[87.6 µM],40µM*,-23
COCC(=O)NC[C@@H]1C=C(C)[C@H](CC(=O)N2CCN(c3ccccn3)CC2)C[C@H]1C(C)C,-10%,-9%,32µM*,13
Cc1cn2nc(C(=O)NCc3ccccc3F)cc2c(N(C)Cc2ccccc2)n1,-30%,-1%,14µM*,-6
O=C(CCC[C@@H]1[C@H]2CCCN3CCC[C@@H](CN1Cc1ccccc1)[C@@H]23)N1CCCC1,-3%,-4%,i,-6
Cc1ccc(F)cc1S(=O)(=O)N[C@@H]1CN(c2ncccn2)C[C@H]1CN(C)C,14%,17%,25µM*,23
CC(=O)c1cnn(-c2cc(Nc3cccc(Cl)c3)nc(C)n2)c1C,.,.,i,.
C=CCn1cc2c3c(cccc31)[C@H](CC(C)C)N[C@H](C(=O)N1CCN(C)CC1)C2,-18%[87.6 µM],-10%[87.6 µM],22µM*,12
CC(NC(=O)CCc1c[nH]c2ccccc12)c1ccco1 (stereo not drawn),.,.,i,.
O=Cc1cccc(-c2ccc(C(=O)O)cn2)c1,-13%[87.6 µM],-6%[87.6 µM],i,-16
COCCNC(=O)c1c(C)noc1-c1cc(OC)c(OC)c(OC)c1,23%,1%,28µM*,5
O=C(NCc1ccccc1Cl)C1CCCN(Cc2cccc(-c3ccc(F)cc3F)c2)C1 (stereo not drawn),-4%,-18%,.,-8
CCc1nc2nc(C)c(NS(=O)(=O)c3ccc(F)cc3)c(=O)n2[nH]1,.,.,i,.
CC(CCc1ccccc1)NC(=O)CN1C(=O)NC(c2ccc(Cl)cc2)C2=C1COC2=O (stereo not drawn),-21%,-19%,i,-1
CCC(CC)C(=O)NC[C@@H]1C=C(C)[C@H](Cc2nc3ccccc3n2C)C[C@H]1C(C)C,?,?,i,5
CN(C)CCCOCC1(C)COc2ccc(C(=O)Nc3ccccc3)cc2N1 (stereo not drawn),125%[87.6 µM],-1%[87.6 µM],?,-6
COc1ccc(CN2CC(COc3ccccc3)C3(C2)CN(c2ccccc2)C3)cc1O (stereo not drawn),?,?,32µM*,-5
Cc1ccc(-c2nccc3c(=O)cc(N4CCN(C)CC4)oc23)cc1,5%[87.6 µM],-11%[87.6 µM],40µM*,-8
O=C(CCCOc1ccc(Cl)cc1Cl)OCC(=O)c1ccccc1,.,.,i,.
COC(=O)c1cc(NC(=O)c2cnn3cccnc23)cc(C)c1C,.,.,i,.
CN1Cc2ccc(NCc3ccccc3)nc2C(C)(C(=O)Nc2ccccc2)C1 (stereo not drawn),?,?,28µM*,20
CCc1ccc(NC(=O)Cn2cc(OC)c(=O)cc2CSc2ccc(F)cc2)cc1,.,.,i,.
O=C(O)c1ccc(-c2nnc3ccc(NC(=O)C4CCC4)cn23)cc1,149%,2%,32µM*,-1
CCc1noc(-c2cccn3c(CNC(=O)c4ccccc4Cl)nnc23)n1,-2%,4%,28µM*,1
CCCN(C)c1nccnc1OC1CCN(C(=O)c2ccccc2OC)C1 (stereo not drawn),29%,-9%,28µM*,12
SMILES,SNCA expr inh,HEK293 viab,KDM5B inh,IP6K1 inh
Cc1noc(C)c1-c1cnc(Nc2ccc(F)cc2)c2c1CCO2,41%[87.6 µM],3%[87.6 µM],?,-11
COc1ccc(-c2ccc3nnc(CNC(=O)c4cccc(NC(C)=O)c4)n3n2)cc1,-9%,6%,28µM*,16
Cn1ccc2c(C(=O)NCc3cccnc3)nc(-c3ccc(F)cc3)cc21,4%[87.6 µM],-6%[87.6 µM],i,-2
Cc1ccc2nc(SCc3nc(-c4ccc(Cl)cc4)no3)[nH]c2c1,22µM*,-9%,i,30
CC(C)C[C@H](NC(=O)CNC(=O)c1cc(Cl)ccc1Cl)B(O)O,0.54µM*,?,.,.
COc1ccc(-c2cc(C(=O)NC3CC3)c3c(C4CCCN4)noc3n2)cc1 (stereo not drawn),27%,11%,79µM*,2
CC1=C/C(=N/NC(=S)NC2CCCCC2)CC(C)(C)C1,.,.,i,.
COc1ccc2c(c1)CCN=C2C[C@H]1CN(S(C)(=O)=O)CC[C@H]1CC(=O)O,-12%[87.6 µM],-1%[87.6 µM],?,4
CC(=O)NCCNC(=O)c1ccc(-c2ncc3cnc(-c4cccc(F)c4)cn23)cc1,61%[87.6 µM],-15%[87.6 µM],28µM*,-16
CNc1nc(-c2cc3c4c(c2)CC(=O)N4CCC3)cs1,.,.,i,.
O=C(CCNc1c(-c2ccccc2)nc2cnccn12)NC1CCCC1,?,?,28µM*,12
Cc1nn(-c2ccc(C(C)C)cc2)c(C)c1[C@@H]1C=C[C@@H](NC(=O)NCc2ccccc2)C1,?,?,i,-4
N[C@H]1CN(c2cncc(C(=O)N3CCCCC3)n2)C[C@@H]1C1CC1,-6%,-16%,28µM*,39
Cc1ccc(CNC(=O)c2ccc(NC(=O)c3cc4c(=O)[nH]c(C)cn4n3)cc2)cc1,15%,7%,3.2µM*,-9
O=C(NC1(C(F)(F)F)C(=O)Nc2c1c(=O)[nH]c(=O)n2Cc1ccco1)c1ccccc1 (stereo not drawn),.,.,i,.
Cn1c(=O)n(C)c2cc(N3CCOCC3)c(NS(=O)(=O)c3ccc(Cl)cc3)cc21,54%,3%,i,-13
CC(C)c1noc(-c2cccn3c(CNC(=O)c4ccccc4)nnc23)n1,-9%,2%,22µM*,4
Cc1nn(CC(=O)N2CCCCC2)c(=O)c2cc3occc3n12,64%,?,i,14
COc1ccccc1-c1nc(C2CC(=O)N(C3CCCCC3)C2)no1 (stereo not drawn),39%,5%,20µM*,0
Nc1nc(N2CCN(Cc3ccc(Cl)cc3Cl)CC2)c2[nH]cnc2n1,.,.,i,.
O=C(O)C/C(=C/c1ccc(Cl)s1)c1nc2ccccc2o1,.,.,i,.
CC(=O)Nc1ccc(SCC(O)COc2ccccc2C(C)(C)C)cc1 (stereo not drawn),.,.,i,.
COc1cc(C=O)cc(Br)c1OC(=O)c1ccc(C)cc1,.,.,i,.
Nc1cc(N2CC[C@@H](N3CCN(CCc4ccccc4)CC3)[C@H](O)C2)nc(N)n1,19%,-8%,4.5µM*,-6
CC1CCN(C(=O)C2CCCN(C(=O)c3ccc4cc[nH]c4c3)C2)CC1 (stereo not drawn),.,.,i,.
CC#CCn1cc2c3c(cccc31)[C@H](CC(C)C)N[C@H](C(=O)NCCNC(C)=O)C2,-4%[87.6 µM],-1%[87.6 µM],32µM*,9
COc1ccccc1CNc1ncncc1-c1nc(-c2ccccc2)no1,4%,2%,32µM*,-5
COc1cccc(CN2CCNc3cnc(Nc4ccccc4)cc3C2)c1,-16%[87.6 µM],-3%[87.6 µM],35µM*,-6
COc1ccccc1-c1ncc2c(n1)OCCN(c1cccc(C(F)(F)F)c1)C2=O,23%[87.6 µM],?,32µM*,-10
